ELG1 genotoxic = qHTS screen for small molecules that induce genotoxicity in human embryonic kidney (HEK293T) cells expressing luciferase-tagged ELG1; hit rate 1.3% among 330,000; HEK293T ELG1-luciferase reporter, luminescence, 16 h; AID 504466, 2011; Potency, µM (top dose mostly 46 µM), usual class: activators; further: nearly all actives have a fitted effect of over 60% in size
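Cells (2,000/well) expressing the ELG1-luciferase fusion are dosed by pin tool and kept 16 hr at 37 °C, 5% CO2. Signal comes from ONE-Glo luciferase reagent after 30 min at room temperature.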
Rab9 prom act = qHTS Assay for Rab9 Promoter Activators | Huh7 Rab9 promoter-luciferase reporter, luminescence, 24 h | Potency, µM (doses to about 9.22 µM), usual class: activators | hit rate 2.8% among 320,000; further: nearly all actives have a fitted effect of over 60% in size
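Cells were plated at 1500 per well in reduced-serum medium with 10% FBS and left 2 h. Compound in DMSO was then added for 24 h at 37 °C. Reporter signal was read by luminescence after 10 min with luciferase detection reagent.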
NPC1 promoter act = qHTS Assay for NPC1 Promoter Activators; Huh7 NPC1 promoter luciferase reporter, 24 h; Potency, µM (series often up to 9.22 µM), most hits filed as activators; hit rate 2.4% among 320,000; AID 485313, 2010; further: nearly all actives have a fitted effect of over 60% in size
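In 1536-well qHTS, Huh7 cells harboring an NPC1 promoter–luciferase construct received compound for 24 h; activation was quantified by luminescence following luciferase reagent addition.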
FLuc modulator = qHTS profiling assay for firefly luciferase inhibitor/activator using purifed enzyme and Km concentrations of substrates (counterscreen for miR-21 project) | Luciferin 4-monooxygenase (Photinus pyralis), P08659 | hit rate 6.9% among 360,000 | Potency, µM (top dose mostly 57.5 µM), usual class: inhibitors | purified FLuc, Km substrates, luminescence inhibition | AID 588342, 2011; further: nearly all actives have a fitted effect of over 55% in size
Target sequence (P08659 whole entry, looked up): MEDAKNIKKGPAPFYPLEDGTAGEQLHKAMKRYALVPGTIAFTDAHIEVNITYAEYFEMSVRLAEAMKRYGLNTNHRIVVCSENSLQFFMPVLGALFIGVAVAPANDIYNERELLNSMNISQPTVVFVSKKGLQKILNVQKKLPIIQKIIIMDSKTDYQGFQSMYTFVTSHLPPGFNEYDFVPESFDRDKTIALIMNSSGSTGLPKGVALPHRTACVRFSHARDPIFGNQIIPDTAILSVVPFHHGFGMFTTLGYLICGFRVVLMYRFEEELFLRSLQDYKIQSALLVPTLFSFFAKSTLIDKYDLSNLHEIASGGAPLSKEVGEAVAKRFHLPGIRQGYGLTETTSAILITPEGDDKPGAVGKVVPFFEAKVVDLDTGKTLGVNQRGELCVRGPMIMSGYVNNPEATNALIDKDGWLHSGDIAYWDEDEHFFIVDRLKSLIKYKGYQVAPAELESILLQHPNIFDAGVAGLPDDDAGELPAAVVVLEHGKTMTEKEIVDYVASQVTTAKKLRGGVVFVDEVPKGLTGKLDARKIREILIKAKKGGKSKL
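Purified P. pyralis luciferase (10nM final) with 10uM D-luciferin and 10uM ATP (Km levels) in 50mM Tris acetate pH 7.5, 10mM Mg acetate, 0.01% Tween-20, 0.05% BSA; qHTS 6-point titration, ~60 µM downward; luminescence read.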
SMN2 splice enh = qHTS Assay for Enhancers of SMN2 Splice Variant Expression. HEK293 SMN2-luciferase splicing reporter, luminescence, 30-36 h. Potency, µM (doses to about 46.1 µM), actives largely listed as activators. hit rate 2.8% among 210,000; further: nearly all actives have a fitted effect of over 55% in size
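qHTS luciferase splicing reporter: luminescence rises when SMN2 exon 7 is included in transfected HEK293 cells. Compound exposure lasted 30-36 h at 37C, with 4.5 mM final sodium butyrate as control, followed by a ONE-Glo read.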
Hits are given with their value; 0 = inactive; ? = inconclusive; - = not tested or not shown; [ ] = remark or other dose. Rows were chosen to be rich in hits. Some 7.4% of all compounds tested hit in one or more screens of this group. The call rests on the fitted dose curve; in most records, active means well fitted curve in the direction sought with a large enough effect; inconclusive means small, poorly fitted or top-dose-only effect, or another doubt; inactive means no such curve, though single readings can be large; an effect the other way counts as inactive or inconclusive.

SMILES	ELG1 genotoxic	Rab9 prom act	NPC1 promoter act	FLuc modulator	SMN2 splice enh
COc1ccccc1/C=C/C(C)=O	0	0	0	0	0
O=C(Nc1ccc(-c2nnc(-c3ccccc3)o2)cc1)C(F)(F)F	?	1.3µM	1.6µM	?	-
Brc1ccc(-c2csc(N3CCOCC3)n2)cc1	0	3.98µM	?	8.49µM	-
Cc1nc2cc(NC(=O)NCCC3=CCCCC3)ccc2o1	15µM	3.5µM	4µM	12µM	-
CCCc1ncc(C(O)c2ccccc2OC)n1C (centres undefined)	0	0	0	0	0
COc1cccc(-c2cncnc2NCc2ccccc2)c1	-	-	-	-	0
COc1ccc2c(c1OC)C(=O)N1c3ccccc3COC21 (centres undefined)	?	1.8µM	3.5µM	3.4µM	14µM
C/C(=N\NC(=O)COc1ccccc1F)c1cc2ccccc2o1	?	?	?	10.7µM	?
CC(=O)c1cc2c(C)c(C(=O)c3ccccc3)oc2cc1O	?	1.6µM	4µM	0.54µM	0[1.84 µM]
Cc1cccc(C(=O)Nc2cccc(OCC(=O)O)c2)c1	0	0	0	15µM	-
COc1ccccc1OCCSc1nnnn1-c1ccc(C)cc1	?	0	0	17µM	?
O=S(=O)(Nc1ccccc1C(F)(F)F)c1ccc(-c2ccccn2)s1	0	0	0	0	-
CC(C)(C)C(=O)Nc1nc(-c2ccc3c(c2)OCO3)cs1	2.3µM	2.8µM	3.5µM	7.6µM	?
Cc1nc(NC(=O)c2ccccc2)sc1-c1csc(NCc2ccccc2)n1	0	0	0	?	0
CCOc1ccc(NC(=O)CN2C(=O)c3ccccc3Sc3ccc(C(=O)OC)cc32)cc1	-	-	-	0	-
COCC(=O)Nc1cc(C(=O)Nc2ccccc2C)ccc1Cl	0	0	0	?	0
CCCCOc1cccc(C(=O)N(Cc2ccc(N(C)C)cc2)C2CCS(=O)(=O)C2)c1 (centres undefined)	-	-	-	0	0
CN(C(=O)COC(=O)c1n[nH]c(=O)c2ccccc12)c1ccccc1	0	0	0	0	-
CCc1ccc(C2=NN(S(C)(=O)=O)C(c3cccs3)C2)cc1 (centres undefined)	3.3µM	1.6µM	1µM	2.4µM	10µM
N#Cc1ccc(CS(=O)(=O)c2nnnn2C2CCCCC2)cc1	-	-	-	-	0
Cc1[nH][nH]c(=O)c1N=Nc1ccccc1Cl	0	0	0	15.1µM	-
O=C(Nc1ccc(F)cc1F)c1ccc2c(=O)n3c(nc2c1)CCC3	?	1.12µM	1.12µM	10.7µM	-
COc1ccc(NC(=O)/C=C/c2ccccc2)c([N+](=O)[O-])c1	?	3.2µM	?	?	10µM
COc1ccc(CN(C(=O)c2cc3ccccc3oc2=O)C2CCS(=O)(=O)C2)cc1OC (centres undefined)	?	?	4µM	19µM	?
Cc1ccco1	-	-	-	-	0
SMILES	ELG1 genotoxic	Rab9 prom act	NPC1 promoter act	FLuc modulator	SMN2 splice enh
Cc1occc1C(=O)N/N=C/c1ccc(-c2ccccc2)cc1	0.16µM	0.4µM	0.32µM	0.67µM	-
CCOc1ccc(CNC(=O)C2Cc3ccccc3N2C(=O)CC)cc1OC (centres undefined)	-	-	-	0	-
Cc1nc(N2CCOCC2)c2c(C(=O)N3CCN(c4ccccc4F)CC3)c(C)oc2n1	-	-	-	0	-
O=c1oc2c(CN3CCCCC3)c(O)ccc2cc1-c1nc2ccccc2[nH]1	?	?	0	9.5µM	-
Cc1ccc(C(=O)NCc2ccco2)cc1	0	0	0	0	-
COCCNC(=O)CCCn1c(SCc2ccccc2C)nc2c(sc3ccccc32)c1=O	-	-	-	0	?
O=C(COC(=O)C1CCC1)NCc1ccccc1Cl	0	0	0	24µM	0
Cc1ccc(C(=O)Nc2nccs2)cc1S(=O)(=O)N1CCCCC1	0	0	0	16.9µM	0
CCOC(=O)c1cn2ccc(C)cc2n1	?	0	0	?	-
Cc1ccc(C)c(N2CCN(CCCNC(=O)c3ccc4nc(CCc5ccccc5)oc4c3)CC2)c1	-	-	-	0	-
O=C(O)c1cc(/C=C/c2ccc(N3CCOCC3)cc2)nc2ccccc12	0	?	?	0.477µM	?
CCCCN=C1NN=C(c2ccc3c(c2)OCCO3)CS1	1.83µM	0.891µM	1.26µM	3.01µM	-
O=C(CSc1nc2ccccc2n1CC(=O)Nc1ccc(F)cc1F)Nc1ccc(F)cc1	-	-	-	0	-
CC(C)(C)c1ccc(-c2nnc(SCC(=O)NC3CC3)o2)cc1	0	?	?	4.26µM	-
CNC(=O)c1ccsc1NC(=O)c1sc2ccccc2c1Cl	0	?	?	3.79µM	12.6µM
CCn1c(=S)sc2c(=O)n(CC(=O)Nc3ccc(C(C)=O)cc3)c(C)nc21	0	0	0	0	-
CCC(Sc1ncnc2c1nnn2-c1ccc(F)cc1)C(=O)OC (centres undefined)	?	?	?	5.4µM	0
COc1ccc(C(=O)NNC(=S)NC(=O)/C=C/c2cccs2)cc1	21µM	3.5µM	3.5µM	2.7µM	-
CCOC(=O)c1sc(NC(=O)C2=COCCO2)c(C#N)c1C	0	0	0	?	-
CC(=O)c1c(C)[nH]c(C(=O)Nc2cccc(C(F)(F)F)c2)c1C	0	0	0	?	-
COc1ccc(OCc2cc(/C=N\NC(=O)c3ccccc3)ccc2OC)cc1	?	?	?	12µM	-
CC(=O)c1c(C)[nH]c(C(=O)CN2CCN(S(=O)(=O)c3ccccc3[N+](=O)[O-])CC2)c1C	0	0	0	0	-
CC(C)CC(c1nnnn1CCc1ccccc1)N1CCC(C(N)=O)CC1 (centres undefined)	0	0	0	0	0
Cc1ccc(NC(=O)CN2C(=O)S/C(=C/c3ccc(-c4cccc(C(=O)O)c4)o3)C2=O)cc1	0	0	0	21.3µM	?
Cc1ccc(C(=O)Nc2cccc(NC(=O)CN3CCCCC3)c2)cc1	0	0	0	19µM	-
SMILES	ELG1 genotoxic	Rab9 prom act	NPC1 promoter act	FLuc modulator	SMN2 splice enh
CCOc1ccc(C(=O)N/N=C(\c2ccccc2)c2ccccn2)cc1	0	0	0	19µM	0
O=C(NCc1ccco1)c1ccc(Oc2ccccc2)cc1	?	0	0	24µM	0
C=CCn1c(NCc2c[nH]c3ccccc23)nc2ccccc21	0	0	0	24µM	0
O=C(O)C1C2CCC(C2)C1C(=O)N1CCCC1 (centres undefined)	0	0	0	0	-
O=C(NNC(=O)c1ccccc1Cl)c1ccc2c(=O)n3c(nc2c1)CCC3	0	0	0	-	-
Cc1nn(C)c(=O)c(N)c1-c1cc(-c2ccc(Cl)c(Cl)c2)n[nH]1	0	0	0	0	-
O=C(O)c1cnc2[nH]c3ccccc3n2c1=O	0	0	0	0	-

Assay outcomes from PubChem.
